The nature of assay [1]: qHTS assay to identify small molecule antagonists of the thyroid receptor (TR) signaling pathway - cell viability counter screen (AID 743064). Note: nearly all actives have a fitted effect of over 50% in size. Note: potency is the fitted concentration of half-maximal effect. Summed up:
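Viability of T3-stimulated (1 nM final) GH3.TRE-Luc cells is measured by CellTiter-Fluor fluorescence after 23.5 h compound exposure at 37 °C plus 30 min reagent incubation.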
In general terms: In qHTS, concentration-response curves come from the screen itself.

In assay [2] the test system is thyroid hormone receptor (rat, GH3 cells). The assay is described as follows: qHTS assay to identify small molecule agonists of the thyroid receptor (TR) signaling pathway (AID 743066; calls by dose curve).
The target in assay [3] is Estrogen receptor (Homo sapiens) (UniProt P03372). The assay can be described thus: qHTS assay to identify small molecule antagonists of the estrogen receptor alpha (ER-alpha) signaling pathway (AID 743069; active = well fitted curve in the direction sought with a large enough effect in the signal ratio in the repeat runs, not every such curve was filed as active; the % refers to the signal ratio). Summed up: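 In this cell-based reporter format, GripTite HEK293 cells harbouring ER-alpha-UAS-bla were grown overnight with 2% charcoal-stripped FBS, dosed with DMSO-dissolved compounds, then challenged with 17beta-estradiol. After 18 hr at 37C, beta-lactamase activity was detected by FRET fluorescence.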
Estrogen receptor (Homo sapiens), sequence (P03372 whole entry, looked up): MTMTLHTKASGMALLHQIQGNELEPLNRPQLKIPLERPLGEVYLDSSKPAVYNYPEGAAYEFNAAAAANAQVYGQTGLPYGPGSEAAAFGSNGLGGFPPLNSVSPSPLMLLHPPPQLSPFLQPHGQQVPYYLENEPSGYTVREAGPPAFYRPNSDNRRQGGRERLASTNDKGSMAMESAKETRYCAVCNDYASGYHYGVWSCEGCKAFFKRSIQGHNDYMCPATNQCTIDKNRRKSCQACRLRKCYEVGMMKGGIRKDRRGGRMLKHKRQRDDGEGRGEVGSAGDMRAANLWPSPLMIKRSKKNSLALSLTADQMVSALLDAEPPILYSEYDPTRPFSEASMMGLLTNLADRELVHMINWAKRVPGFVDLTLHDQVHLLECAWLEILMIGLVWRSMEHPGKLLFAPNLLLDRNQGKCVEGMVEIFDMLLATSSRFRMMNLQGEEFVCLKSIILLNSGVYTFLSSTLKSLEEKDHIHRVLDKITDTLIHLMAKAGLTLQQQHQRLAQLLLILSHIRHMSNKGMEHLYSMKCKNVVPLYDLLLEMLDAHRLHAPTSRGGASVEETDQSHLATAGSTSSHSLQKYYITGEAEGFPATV

A short description of assay [4]: qHTS assay to identify small molecule antagonists of the estrogen receptor alpha (ER-alpha) signaling pathway - cell viability counter screen (AID 743074; calls by dose curve; note: nearly all actives have a fitted effect of over 45% in size; note: potency is the fitted concentration of half-maximal effect).
Assay [5] concerns the target Estrogen receptor (Homo sapiens) (UniProt P03372). The assay is described as follows: qHTS assay to identify small molecule agonists of the estrogen receptor alpha (ER-alpha) signaling pathway (AID 743075; calls by dose curve).
For assay [6] the target is unchanged. The assay can be described thus: qHTS assay to identify small molecule agonists of the estrogen receptor alpha (ER-alpha) signaling pathway using the BG1 cell line (AID 743079). Note: nearly all actives have a fitted effect of over 20% in size. Note: potency is the fitted concentration of half-maximal effect. Conditions: BG1Luc4E2 cells, ERE-luciferase agonist, 22 h; activation: at 70.3 µM (top of the series) unless noted.
The nature of assay [7]: qHTS assay to identify small molecule antagonists of the estrogen receptor alpha (ER-alpha) signaling pathway using the BG1 cell line (AID 743080; calls by dose curve;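 note: BG1 cells stimulated with 17beta-estradiol alongside compound; nearly all actives have a fitted effect of over 25% in size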). In short, it runs like this: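 After 5 days in phenol-red-free 10% charcoal-stripped FBS medium, BG1-Luc-4E2 cells were seeded, left 24 h at 37 C, co-treated with compounds and 17beta-estradiol for 21.5 h, then assayed for viability and luciferase.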

Assay [8] can be described thus: qHTS assay to identify small molecule antagonists of the estrogen receptor alpha (ER-alpha) signaling pathway using the BG1 cell line - cell viability counter screen (AID 743081).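 Note: compound given together with 17beta-estradiol as the ER stimulus; nearly all actives have a fitted effect of over 45% in size.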 Note: potency is the fitted concentration of half-maximal effect.
Another assay deals with Aromatase (Homo sapiens) (UniProt P11511). The assay can be described thus: qHTS assay to identify aromatase inhibitors (AID 743083). Note: nearly all actives have a fitted effect of over 55% in size. Note: potency is the fitted concentration of half-maximal effect.
Aromatase (Homo sapiens), sequence (P11511 whole entry, looked up): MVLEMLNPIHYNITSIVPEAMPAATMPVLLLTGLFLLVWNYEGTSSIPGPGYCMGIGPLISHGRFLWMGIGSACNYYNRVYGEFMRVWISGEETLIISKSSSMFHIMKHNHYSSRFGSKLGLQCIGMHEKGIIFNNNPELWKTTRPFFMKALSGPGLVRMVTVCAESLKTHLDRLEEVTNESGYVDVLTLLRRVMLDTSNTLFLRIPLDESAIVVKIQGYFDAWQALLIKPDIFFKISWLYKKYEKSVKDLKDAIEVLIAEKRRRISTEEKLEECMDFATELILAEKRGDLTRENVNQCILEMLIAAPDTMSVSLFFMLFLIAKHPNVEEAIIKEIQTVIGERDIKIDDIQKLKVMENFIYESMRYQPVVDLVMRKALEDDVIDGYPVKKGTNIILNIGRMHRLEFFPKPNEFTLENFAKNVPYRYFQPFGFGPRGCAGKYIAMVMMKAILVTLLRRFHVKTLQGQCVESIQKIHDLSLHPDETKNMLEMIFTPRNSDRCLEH
The nature of assay [9]: qHTS assay to identify aromatase inhibitors - cell viability counter screen (AID 743084).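 Note: cells stimulated with testosterone during compound exposure; nearly all actives have a fitted effect of over 55% in size.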 Note: potency is the fitted concentration of half-maximal effect.
In assay [10] the target is Aryl hydrocarbon receptor (Homo sapiens) (UniProt P35869). The assay can be described thus: qHTS assay to identify small molecule that activate the aryl hydrocarbon receptor (AhR) signaling pathway (AID 743085).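 Note: HG2L7.5c1 human HepG2 liver cells with stably integrated DRE-driven firefly reporter; nearly all actives have a fitted effect of over 15% in size.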 In short, it runs like this:
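A multiplexed format paired cell viability (CellTiter-Fluor fluorescence) with AhR-dependent luciferase output (ONE-Glo luminescence) in the same wells of HepG2 DRE-luc cells after 24 h compound exposure at 37C.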

Assay [11] in a line: qHTS assay to identify small molecule that activate the aryl hydrocarbon receptor (AhR) signaling pathway - cell viability counter screen (AID 743086). Note: nearly all actives have a fitted effect of over 45% in size. Note: potency is the fitted concentration of half-maximal effect. Summed up:
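HepG2-AhR-luc (HG2L7.5c1) cells, 4000/well, treated 24 h at 37 C with compound; viability measured as CellTiter-Fluor fluorescence after 30 min in the same wells as the luciferase read.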

In assay [12] the target is Peroxisome proliferator-activated receptor gamma (Homo sapiens) (UniProt P37231). The assay can be described thus: qHTS assay to identify small molecule agonists of the peroxisome proliferator-activated receptor gamma (PPARg) signaling pathway (AID 743094; active = well fitted activation curve with a large enough effect in the signal ratio in the repeat runs, not every such curve was filed as active; the % refers to the signal ratio). Summed up: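 Agonism was assessed in a beta-lactamase reporter system, HEK293H cells with a stably integrated UAS-bla construct under PPARg control; the 17 h treatment at 37C preceded a 1 h room-temperature FRET substrate read.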
Peroxisome proliferator-activated receptor gamma (Homo sapiens), sequence (P37231 whole entry, looked up): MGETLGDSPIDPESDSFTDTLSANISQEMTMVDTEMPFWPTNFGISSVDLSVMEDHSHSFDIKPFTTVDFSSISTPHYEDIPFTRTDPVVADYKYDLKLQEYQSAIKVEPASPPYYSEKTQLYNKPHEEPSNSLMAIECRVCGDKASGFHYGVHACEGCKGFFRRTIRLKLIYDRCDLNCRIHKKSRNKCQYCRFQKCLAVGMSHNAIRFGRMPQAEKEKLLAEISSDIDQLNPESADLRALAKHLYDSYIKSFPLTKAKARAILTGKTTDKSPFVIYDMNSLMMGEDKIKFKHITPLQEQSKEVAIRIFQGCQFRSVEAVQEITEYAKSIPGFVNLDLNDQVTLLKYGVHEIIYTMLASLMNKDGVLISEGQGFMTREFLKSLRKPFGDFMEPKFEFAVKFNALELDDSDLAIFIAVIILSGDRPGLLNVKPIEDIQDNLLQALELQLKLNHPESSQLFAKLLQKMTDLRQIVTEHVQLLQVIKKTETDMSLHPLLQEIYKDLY

Assay [13] shares this target. The assay can be described thus: qHTS assay to identify small molecule antagonists of the peroxisome proliferator-activated receptor gamma (PPARg) signaling pathway (AID 743191; calls by dose curve; note: nearly all actives have a fitted effect of over 30% in size). In short, it runs like this:
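GeneBLAzer PPARg UAS-bla HEK293H cells, 5 h post-plating, exposed to compounds 17 h at 37C. LiveBLAzer B/G FRET substrate added for 1 h at room temperature; beta-lactamase reporter read by fluorescence intensity.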

A short description of assay [14]: qHTS assay to identify small molecule antagonists of the peroxisome proliferator-activated receptor gamma (PPARg) signaling pathway - cell viability counter screen (AID 743194). Note: nearly all actives have a fitted effect of over 55% in size. Note: potency is the fitted concentration of half-maximal effect. Conditions: Potency: co-treated with 50 nM rosiglitazone unless noted. In short, it runs like this: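 Cytotoxicity counter screen in PPARg-bla HEK293H cells, same wells as reporter assay. Compounds plus 50 nM rosiglitazone (final) for 17 h at 37 C, then viability read by CellTiter-Glo luminescence.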

A short description of assay [15]: qHTS assay for small molecule agonists of the antioxidant response element (ARE) signaling pathway (AID 743202; active = well fitted activation curve with a large enough effect in the signal ratio in the repeat runs, not every such curve was filed as active; the % refers to the signal ratio). In short, it runs like this:
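HepG2 ARE-bla cells; 16 h treatment at 37 C; FRET-based beta-lactamase fluorescence read after 2 h substrate incubation at room temperature.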

Assay [16] in a line: qHTS assay for small molecule agonists of the antioxidant response element (ARE) signaling pathway - cell viability counter screen (AID 743203; calls by dose curve; note: nearly all actives have a fitted effect of over 55% in size; note: potency is the fitted concentration of half-maximal effect). Summed up: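 ATP content via CellTiter-Glo luminescence served as the viability measure. Cells: ARE-bla HepG2, 2,000 per well. Exposure: 16 hrs, 37C/5% CO2.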
Assay [17] can be described thus: qHTS assay for small molecule activators of the heat shock response signaling pathway - cell viability counter screen (AID 743209). Note: nearly all actives have a fitted effect of over 50% in size. Note: potency is the fitted concentration of half-maximal effect. Summed up: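 Compounds dissolved in DMSO were added to overnight-plated HSE-bla HeLa cells and left 5 h at 37 C. Cell viability was quantified by luminescence using CellTiter-Glo.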
Assay [18] can be described thus: qHTS assay for small molecule activators of the heat shock response signaling pathway (AID 743210; active = well fitted activation curve with a large enough effect in the signal ratio in the repeat runs, with a control signal flat, not every such curve was filed as active; the % refers to the signal ratio;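 note: HeLa cells with beta-lactamase reporter driven by heat shock elements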). Summed up: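 Following overnight attachment, HSE-bla HeLa cells received test compounds for 5 h at 37 C; beta-lactamase activity was then detected via FRET substrate fluorescence.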
Assay [19] in a line: qHTS assay to identify small molecule antagonists of the thyroid receptor (TR) signaling pathway (AID 743065). Note: nearly all actives have a fitted effect of over 55% in size. Note: potency is the fitted concentration of half-maximal effect. In short, it runs like this:
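GH3.TRE-Luc rat pituitary cells (two TREs driving luciferase) were dosed with compound, then stimulated with 1 nM T3 (final) for 23.5 h at 37 C. ONE-Glo luminescence was the read-out, with CellTiter-Fluor fluorescence as the cytotoxicity counter-screen.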

Where “and” joins values, the source holds several entries; their conditions need not be identical. Identical values can stand only once. Records with an inconclusive call do not appear. More than one record can exist for a structure, and the calls need not agree. Calls of active or inactive are those of the source. Unless noted, calls come from the whole dose curve; as a rule, active = well fitted curve in the direction sought with a large enough effect in the repeat runs; inconclusive = weak or mixed curves; inactive = no such curve, though single readings can be large; an effect the other way counts as inactive or inconclusive.

The values that follow come from PubChem BioAssay (Tox21).

Aryl hydrocarbon receptor (Homo sapiens), sequence (P35869 whole entry, looked up): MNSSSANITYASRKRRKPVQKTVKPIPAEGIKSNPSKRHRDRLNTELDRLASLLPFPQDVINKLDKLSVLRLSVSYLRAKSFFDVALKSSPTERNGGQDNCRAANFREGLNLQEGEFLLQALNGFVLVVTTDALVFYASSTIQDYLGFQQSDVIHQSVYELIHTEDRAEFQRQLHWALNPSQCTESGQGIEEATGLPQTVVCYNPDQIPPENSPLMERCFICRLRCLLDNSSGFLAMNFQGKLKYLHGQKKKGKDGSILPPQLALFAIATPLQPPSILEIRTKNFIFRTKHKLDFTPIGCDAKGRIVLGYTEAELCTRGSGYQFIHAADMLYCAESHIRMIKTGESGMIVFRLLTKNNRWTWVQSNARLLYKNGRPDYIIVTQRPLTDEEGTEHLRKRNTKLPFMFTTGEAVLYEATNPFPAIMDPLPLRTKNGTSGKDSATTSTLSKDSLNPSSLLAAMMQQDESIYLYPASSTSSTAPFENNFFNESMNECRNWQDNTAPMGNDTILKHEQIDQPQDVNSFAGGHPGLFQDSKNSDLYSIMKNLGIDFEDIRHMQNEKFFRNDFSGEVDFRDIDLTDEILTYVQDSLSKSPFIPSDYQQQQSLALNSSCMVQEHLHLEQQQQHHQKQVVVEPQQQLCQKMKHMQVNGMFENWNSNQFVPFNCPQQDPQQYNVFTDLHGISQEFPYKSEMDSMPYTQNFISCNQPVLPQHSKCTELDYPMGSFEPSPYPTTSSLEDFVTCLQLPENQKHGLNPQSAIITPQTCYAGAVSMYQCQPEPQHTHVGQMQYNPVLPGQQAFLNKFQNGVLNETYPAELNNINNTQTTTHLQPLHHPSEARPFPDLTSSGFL

For the compound `C[N+](C)(C)C`, the Potency result in assay [1], in assay [2], in assay [3], in assay [4], in assay [5] and in assay [7] was “inactive” each time. Further, the Potency entry (in assay [8]; with Aromatase (Homo sapiens); in assay [9]; in assay [10]; in [11]; in [12]) was “inactive” throughout. The Potency entry in [13], in assay [14], in [15], in assay [16] and in [17] was “inactive” in each case. Also, in assay [6], the Potency entry was “inactive and 49.1 µM (active)”.

Take `COP(=S)(OC)Oc1ccc(S(=O)(=O)N(C)C)cc1`: the Potency entry in assay [1], in assay [2], in [3], in assay [4], in [5] and in assay [6] was “inactive” each time. Besides, the Potency entry in assay [7], in [8], in assay [9], in [10], in [11] and in assay [12] was “inactive” in each case. For the same compound, the Potency result in assay [13], in [14], in [16], in assay [17] and in assay [18] was “inactive” each time. Besides, the Potency result in the assay with Aromatase (Homo sapiens) was “inactive and 61.1 µM (active)”.

Consider `CC1(C)C(C(=O)OC(C#N)c2cccc(Oc3ccccc3)c2)C1(C)C` (stereo not given), for which the Potency result in assay [1], in [2], in assay [3], in assay [4], in [5] and in assay [7] was “inactive” throughout. Further, the Potency entry in assay [8], in assay [9], in [10], in assay [11], in [12] and in assay [13] was “inactive” each time. Besides, the Potency entry in assay [14], in assay [15], in [16], in assay [17] and in assay [18] was “inactive” throughout. For the same compound, the Potency with Aromatase (Homo sapiens) is 48.9 µM (active).

For `ClCC(Cl)CCl`, the Potency entry in assay [1], in assay [19], in [2], in assay [4], in assay [8] and in assay [11] was “inactive” throughout. For the same compound, the Potency entry in assay [14], in assay [15], in assay [16], in assay [17] and in assay [18] was “inactive” throughout.

For `CC(C)CON=O`, the Potency result in assay [1], in assay [3], in [4], in [5], in assay [6] and in [7] was “inactive” each time. Further, the Potency result (in [8]; in the assay with Aromatase (Homo sapiens); in [9]; in [10]; in assay [11]; in assay [12]) was “inactive” throughout. Moreover, the Potency result in assay [13], in [14], in assay [15], in [16], in assay [17] and in assay [18] was “inactive” throughout.

Turning to `CCCCCCCC[N+](C)(CCCCCCCC)CCCCCCCC`, the Potency entry in [1] is “inactive and 2.44 µM (active) and 6.11 µM (active)”; in assay [19] it was 1.37 µM (active) and 2.73 µM (active); in assay [4], 7.75 µM (active) and 27.6 µM (active) and 8.71 µM (active); in assay [8], “inactive and 13.7 µM (active) and 27.3 µM (active)”; with Aromatase (Homo sapiens), 15.3 µM (active) and 3.44 µM (active) and 15.4 µM (active); in assay [9] it was 17.2 µM (active) and 4.86 µM (active) and 27.3 µM (active). Moreover, the Potency result in assay [11] is “inactive and 24.3 µM (active)”; in assay [14], 7.75 µM (active) and 3.47 µM (active) and 5.49 µM (active); in [16], 12.2 µM (active) and 19.4 µM (active) and 8.63 µM (active); in [17] it was 13.8 µM (active) and 4.37 µM (active). The Potency entry in assay [2] and in [10] was “inactive” in each case.
